# Screens (PubChem BioAssay)
# IL1B NFkB inh: blocks IL-1B driven NFkB nuclear translocation in HUVEC cells. HUVEC IL-1B NFkB p65 nuclear translocation imaging. inhibition, % at 2 µM. 94,000 tested, 0.43% active;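 active means inhibition above about 30% together with a positive call from visual inspection of the well image, limit read from the data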;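 further: nuclear over cytoplasmic p65 intensity ratio measured by imaging; 0% = IL-1B stimulated DMSO wells and 100% = unstimulated DMSO wells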
# NFkB transloc pot: enhances IL-1B driven NFkB nuclear translocation; activation, % at 2 µM; AID 819; HUVEC IL-1B NFkB p65 nuclear translocation imaging; 94,000 tested, 0.3% active;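 active means activation above 40%, about the mean plus 3 SD, also judged a hit on visual image review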;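 further: percent activation is computed from the nuclear over cytoplasmic p65 intensity ratio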
# TNFa cytotox: toxic to HUVEC cells under TNF alpha stimulation; cell count reduction, % at 2 µM; 93,000 tested, 0.17% active; AID 848; HUVEC TNFalpha-stimulated, Hoechst cell count, imaging;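 active means cell count reduction exceeding the screen mean by over 5 SD, scaled to untreated wells per plate, cut at about 78% in these data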;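 further: cells counted after 24 h of TNF alpha exposure following the 1 h pretreatment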
# IL1B cytotox: toxic to HUVEC cells under IL-1B stimulation; AID 845; 94,000 tested, 0.41% active; HUVEC cell count loss, Hoechst imaging, IL-1B stimulated; cell count reduction, % at 2 µM;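 active means cell count reduction more than 3 SD above the screen-wide mean, cut at about 70% in these data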;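 further: normalized per plate to untreated control cells as the no-loss baseline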
# E-sel TNF inh: TNF alpha driven E-selectin expression inhibition. HUVEC TNFa-induced E-selectin immunofluorescence, high content. AID 1246. 120,000 tested, 0.71% active. inhibition, % at 2 µM;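 active means inhibition above the batch mean plus 3 SD, and confirmed as a hit on visual image review, cut at about 43% in these data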;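 further: 0% = TNF-stimulated DMSO wells and 100% = unstimulated control wells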
# VCAM1 TNFa inh: reduces TNF alpha induced VCAM1 expression in HUVEC | 95,000 tested, 0.48% active | HUVEC TNFa-induced VCAM-1 immunofluorescence, high-content imaging | inhibition, % at 2 µM;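 active means inhibition above the batch mean plus 3 SD, with images confirmed as a hit by eye, cut at about 37% in these data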;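 further: 0% = TNF-stimulated DMSO wells and 100% = unstimulated control wells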
# Starred values were filed as active, the others as inactive; u = inconclusive; x = not tested or not shown. An excerpt weighted towards active compounds, which were near 1.8% of everything screened.
SMILES,IL1B NFkB inh,NFkB transloc pot,TNFa cytotox,IL1B cytotox,E-sel TNF inh,VCAM1 TNFa inh
C=CCNC(=O)C(=O)c1cccn1-c1ccsc1C(=O)OC,x,x,-25,x,-6,-10
CCOCCn1c(CN2CCOCC2)nc2c1c(=O)[nH]c(=O)n2C,x,x,x,x,0,x
C=CCNC(=O)c1nn2cccnc2c1Cl,-3,3,92*,-16,-40,u
CCn1c(O)c(C=Nc2ccccc2)n(-c2ccccc2)c1=S,7,-7,-26,9,-6,2
Cn1nnnc1SCC(=O)Nc1cc(C(=O)O)cc(C(=O)O)c1,23,-23,-22,-6,-26,6
Cc1ccc(C(=O)Nc2ccon2)cc1S(=O)(=O)N1CCCC1,-30,30,-32,-85,17,14
NC(=O)N1CCN(C(=O)c2ccco2)CC1,31*,-31,-7,84*,2,-6
CCCCN(CCCC)c1nc(OC)nc(-n2nnc(C(C)=O)c2C)n1,12,-12,-9,-6,-6,14
CC(=O)NC(Cc1ccccc1)c1ccc2c(c1)OCCCO2 (centres undefined),x,x,x,x,5,x
Cc1ccc(Nc2c([N+](=O)[O-])c(=O)n(C)c3ccccc23)cc1C,-6,6,2,37,0,-3
Cc1nc2ccc(NC(=O)N3CCOCC3)cc2s1,51*,-51,-10,-39,3,1
CCN(C(=O)COC(=O)c1cc(C)n(-c2ccc(F)cc2)c1C)C1CCS(=O)(=O)C1 (centres undefined),-2,2,4,-6,100*,3
CC(=O)c1cccc(NC(=O)c2cc(C(C)C)on2)c1,-5,5,4,-25,x,4
CCOC(=O)N1CCN(CC(=O)Nc2ccc(C)c(Br)c2)CC1,-4,4,-16,5,5,16
O=C(c1cccc(C(F)(F)F)c1)N(c1ccccn1)C1CCCCC1,x,x,x,x,35,x
O=C(NC(O)C(=O)c1cccs1)c1cccnc1 (centres undefined),2,-2,-33,4,x,14
Cc1nc(NC(=O)/C=C/c2ccccc2)sc1C(=O)N1CCCCC1,x,x,x,x,-10,x
Cc1ccc(C(=O)Nc2ccc(O)cc2C(=O)O)cc1C,-119,119*,4,8,-8,-3
COc1ccc2oc(=O)c(/C(C)=N/Nc3ccccc3)cc2c1,x,x,x,x,-17,x
O=C(Nc1cccnc1)c1ccc(COc2cc(Cl)ccc2Cl)o1,6,-6,2,-34,13,14
CCOC(=O)N1CCN(C(=O)c2ccc(Oc3ccc([N+](=O)[O-])cc3)cc2)CC1,x,x,x,x,62*,x
CCOC(=O)C1C(=O)Nc2nc(C)nn2C1c1ccccc1 (centres undefined),-84,84*,0,10,x,4
COc1ccc2[nH]c(=O)c(CN(C(=O)c3cccnc3)c3ccccc3)cc2c1,-67,67*,-6,-4,-8,10
CCn1nc(NC(=O)c2ccccn2)c2cc3cccc(C)c3nc21,-51,51*,-26,-14,-23,11
CCOc1ccc(/C=C/[N+](=O)[O-])c2ccccc12,61*,-61,8,-54,-3,27
SMILES,IL1B NFkB inh,NFkB transloc pot,TNFa cytotox,IL1B cytotox,E-sel TNF inh,VCAM1 TNFa inh
CC1(C)CC(=O)C(C=NCC2CCCO2)=C(O)C1 (centres undefined),-2,2,3,18,80*,-6
CN(C)CCC(=O)c1cccc(Br)c1,x,x,x,x,-57,x
CN1CCN(S(=O)(=O)c2ccc(NC(=S)NC(=O)C(C)(C)C)cc2)CC1,x,x,x,x,14,x
O=C(/C=C/Nc1cccc(C(F)(F)F)c1)c1ccc(Oc2ncccn2)cc1,4,-4,-38,-60,64*,-27
COc1ccc(Nc2cc(C)nc(N3CCOCC3)n2)cc1,-106,106*,-29,-18,22,-15
O=C1CCCc2c1[nH]c1ccc(Cl)cc21,5,-5,39,8,0,76*
COc1ccc(Cn2c(SC)nc3ccccc32)cc1[N+](=O)[O-],2,-2,-6,-6,-33,0
CCOc1cc2[nH]c(=O)n(CCCN3CCCC3=O)c(=O)c2cc1OCC,-63,u,-11,-16,46*,15
COc1ccc(NC(=O)/C(Cl)=C(/Cl)S(=O)(=O)Cc2ccc(C)cc2)cn1,x,x,30,x,72*,51*
CCCC(CCC)C(=O)NNc1cc(=O)c2c(=O)n(C)c(=O)n(C)c2[nH]1,-4,4,6,-74,100*,11
Cc1ccccc1-c1noc(CCC(=O)NCC2CCCO2)n1 (centres undefined),-4,4,1,84*,9,7
